Reference: PubChem BioAssay (NCATS)
“And” between values parts separate entries of the source, which are not always exact repeats. Identical values can stand only once. Results filed as inconclusive are left out. The source made the active and inactive calls. Unless noted, the call rests on the fitted dose curve; in most records, active means well fitted curve in the direction sought with a large enough effect; inconclusive means small, poorly fitted or top-dose-only effect, or another doubt; inactive means no such curve, though single readings can be large; an effect the other way counts as inactive or inconclusive.

Columns and labels:
[1] = target: Thioredoxin reductase 1, cytoplasmic (Rattus norvegicus) (UniProt O89049); assay: qHTS Assay for Inhibitors of Mammalian Selenoprotein Thioredoxin Reductase 1 (TrxR1) (AID 488773); details: Potency: inhibition;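 further: drop in NADPH fluorescence over an 8 min run after selenite addition; series mostly up to about 57 µM; on the % scale 0 is the no-effect control and ±100 the full control effect; nearly all actives have a fitted effect of over 40% in size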
Procedure, shortened: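 Inhibition is scored from the loss of NADPH fluorescence between first and last reads of an 8-min kinetic run. Selenite (400 uM) was the substrate, added after 15 min compound preincubation at room temperature.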

[2] = target: Flap endonuclease 1 (Homo sapiens) (UniProt P39748); assay: qHTS Validation Assay for the Inhibitors of Human Flap endonuclease 1 (FEN1) (AID 488816); further: on the % scale 0 is the no-effect control and ±100 the full control effect
Procedure, shortened: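 qHTS format: compounds and 10 nM FEN1 incubated 15 min at room temperature before adding 50 nM substrate. Cleavage followed by reads at 0 and 15 min; normalized data fitted to a four-parameter Hill curve.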

[3] = target: M-phase phosphoprotein 8 (Homo sapiens) (UniProt Q99549); assay: qHTS Validation Assay for Inhibitors for MPP8 Chromodomain Interactions with Methylated Histone Tails (AID 488949); further: nearly all actives have a fitted effect of over 55% in size; further: potency means the concentration at half of the fitted maximal effect
Procedure, shortened: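 50 nM MPP8 + 50 nM b-H3K9me3 peptide, PBS pH 7.4/0.01% Tween-20, 30 min RT; + cpd 30 min RT; + AlphaScreen donor/Ni-chelate acceptor beads 10 ug/mL final, 30 min dark; luminescence read.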

[4] = target: Chromobox protein homolog 1 (Homo sapiens) (UniProt P83916); assay: qHTS Validation Assay for Inhibitors of HP1-beta Chromodomain Interactions with Methylated Histone Tails (AID 488953); further: nearly all actives have a fitted effect of over 50% in size; further: potency means the concentration at half of the fitted maximal effect
Procedure, shortened: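 Disruption of preformed HP1-beta:H3K9me3 peptide complexes (both 50 nM, PBS pH 7.4 with 0.01% Tween-20) is measured by AlphaScreen after 30 min compound exposure at room temperature, using streptavidin donor and nickel chelate acceptor beads at 10 ug/mL final.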

[5] = target: Methanococcus maripaludis chaperonin (MmCpn) (UniProt Q6LX38); assay: High-Throughput Screening for Modulators of Cytosolic Chaperonin Activity: MmCpn Primary Screen (AID 488978);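 further: 50 nM MmCpn enzyme hydrolysing 30 µM ATP at 37 °C; 0% is about no effect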
Procedure, shortened: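 Steps: chaperonin 50 nM final; add compound, 5 min RT; start with ATP, 30 uM final; hold 10 min at 37C; add ADP Transcreener HTRF reagent, 5 min; read ex 320, em 590 and 665 nm.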

[6] = target: D(1A) dopamine receptor (Homo sapiens) (UniProt P21728); assay: HTS Assay for Allosteric Agonists of the Human D1 Dopamine Receptor: Primary Screen for Agonists (AID 488981); further: 0% is about no effect
Procedure, shortened: (§1)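 Calcium flux in an inducible, force-coupled HEK293 Trex D1 line (overnight at 30 C): agonist mode is the 180 s kinetic read after compound; potentiator mode is the following 180 s read after dopamine at EC20.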

[7] = target: D(1A) dopamine receptor (Homo sapiens) (UniProt P21728); assay: HTS Assay for Allosteric Agonists of the Human D1 Dopamine Receptor: Primary Screen for Potentiators (AID 488982); further: 0% is about no effect
Procedure, shortened: as §1

[8] = target: D(1A) dopamine receptor (Homo sapiens) (UniProt P21728); assay: HTS Assay for Allosteric Agonists of the Human D1 Dopamine Receptor: Primary Screen for Antagonists (AID 488983);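 further: calcium flux response to an EC80 dopamine challenge measured with no-wash dye; on the % scale 0 is the no-effect control and ±100 the full control effect; nearly all actives have a fitted effect of over 65% in size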
Procedure, shortened: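 Kinetic fluorescence at 1 cycle/sec tracked intracellular calcium in force-coupled, tetracycline-inducible HEK293 T-REx D1 cells. Loss of response to an EC80 dopamine dose, given 180 s after compound, marked antagonists.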

[9] = Validation screen for small molecules that induce genotoxicity in human embryonic kidney (HEK293T) cells expressing luciferase-tagged ELG1 (AID 493106); further: 0% is about no effect
Procedure, shortened: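 Cells were dispensed at 2,000 per well, then 23 nL compound or DMSO was pinned in. After 16 hr at 37 °C and 5% CO2, ONE-Glo reagent was added. Luciferase activity was measured following 30 min at room temperature.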

[10] = target: ATPase family AAA domain-containing protein 5 (Homo sapiens) (UniProt Q96QE3); assay: Validation screen for small molecules that inhibit ELG1-dependent DNA repair in human embryonic kidney (HEK293T) cells expressing luciferase-tagged ELG1 (AID 493107); further: nearly all actives have a fitted effect of over 70% in size; further: potency means the concentration at half of the fitted maximal effect
Procedure, shortened: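 Cells are dispensed in 1536-well format, then 5-fluorouridine and compound are pinned in. After a 16 hr incubation at 37 °C and 5% CO2, ONE-Glo is added and luciferase measured on a CCD imager.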

[11] = Nrf2 qHTS screen for inhibitors: Validation (AID 493153; active means well fitted inhibition curve with a large enough effect in the main read-out, with a control signal flat, not every such curve was filed as active; further: potency means the concentration at half of the fitted maximal effect); details: Potency: luciferase luminescence; viability change: measured here: cytotoxicity max response
Procedure, shortened: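 A549 ARE_Fluc, 5% FBS OPTI-MEM; cpd titration, 18-24 h, 37°C/5% CO2. Read 1: CellTiter-Fluor (Ex 405/Em 525), cytotox. Read 2: luciferase lum, Nrf2 activity.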

[12] = qHTS for Inhibitors of Cell Surface uPA Generation: Validation Assay (AID 493164);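 further: RAW 264.7 macrophage cells exposed to compound for 18 h; 0% is about no effect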
Procedure, shortened: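 ATP-Lite luminescence read-out: ATP remains high when uPA activity-dependent LF translocation into the cytoplasm is blocked. RAW 264.7 cells, 18 h compound exposure at 37 C; 7-point titration, 2.45 nM to 38.3 uM final.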

[13] = target: Peptidyl-prolyl cis-trans isomerase NIMA-interacting 1 (Homo sapiens) (UniProt Q13526); assay: qHTS Validation Assay to Find Inhibitors of Pin1 (AID 504536; active means well fitted inhibition curve with a large enough effect in the polarisation, with a control signal flat, not every such curve was filed as active; the % refers to the polarisation;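 further: 0% = full Pin1 enzyme wells and -100% = no-enzyme wells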)
Procedure, shortened: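 Fluorescence polarization competition: compounds (titration) displace HiFluor-488-labeled Pin1-1b peptide from Pin1 (0.3 uM final) in pH 7.5 HEPES buffer with DTT, 10 min at room temperature; %Activity normalized to no-enzyme wells, curves fitted.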

[14] = target: Phosphoglycerate kinase, glycosomal (Trypanosoma brucei brucei) (UniProt P07378); assay: qHTS Validation Assay to Find Inhibitors of Phosphoglycerate Kinase (AID 504547);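 further: control wells lack PGK and mark full inhibition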
Procedure, shortened: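 Luminescence end-point (Kinase-Glo Plus, 10 min) after a 60 min room-temperature coupled reaction. GAPDH at 100nM final supplies 1,3-BPG to PGK. Buffer: 100mM TEA pH 7.6, 5mM MgCl2, 0.01% Tween-20. Wells lacking PGK served as controls.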

[15] = target: ATP-dependent 6-phosphofructokinase (Trypanosoma brucei brucei) (UniProt O15648); assay: qHTS Assay to Find Inhibitors of T. brucei phosphofructokinase: hit validation (AID 492961);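 further: luminescence reports ADP formed as PFK phosphorylates fructose-6-phosphate with ATP; series mostly up to about 51 µM; on the % scale 0 is the no-effect control and ±100 the full control effect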
Procedure, shortened: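 Measures ADP output of PFK (1.25 nM) at 0.1 mM ATP, 0.5 mM F6P, pH 8.0 TEA buffer with 5 mM MgCl2. No-enzyme wells define full inhibition; uninhibited enzyme wells define zero.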

[16] = target: Transient receptor potential cation channel subfamily V member 1 (Homo sapiens) (UniProt Q8NER1); assay: HTS Assay for Compounds that Act as Enhancers of the Vanilloid Receptor 1 (AID 488979); further: 0% is about no effect
Procedure, shortened: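 Calcium influx kinetics via Fluo-8 (480/520 nm) in TRPV1-expressing cells, 2000/well cultured overnight at 35.5C. Compound-alone read 3 min (agonist phase), followed by EC20 capsaicin challenge for 2 min (enhancer phase).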

[17] = target: Thyrotropin-releasing hormone receptor (Homo sapiens) (UniProt P34981); assay: qHTS for Small Molecule Agonists and Allosteric Enhancers of Human TRH Receptor: Validation Screen for Agonists (AID 493127;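 active means calcium activation more than 3 SD above the typical response in the agonist read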;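 further: intracellular calcium rise by fluo-8 fluorescence before TRH EC20 addition; 0% is about no effect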); details: TRH receptor agonist cell assay; at 2 µM; stronger effect = higher value
Procedure, shortened: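 Compounds are added by online pintool to dye-loaded TRHR cells while fluorescence is recorded every second. A rise in calcium signal during the agonist read marks activation; a later 10 nM TRH addition (EC20) serves the separate enhancer mode.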

[18] = target: Galactokinase (Homo sapiens) (UniProt P51570); assay: qHTS Validation Assay for Inhibitors of Human Galactokinase (GALK) (AID 493189); further: 0% is about no effect
Procedure, shortened: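 5 nM GALK / 100 uM galactose / 35 uM ATP, 20 mM HEPES pH8.0, 5 mM MgCl2, 60 mM NaCl, 1 mM DTT, 0.01% BSA (final). RT 1 h; Kinase-Glo Plus luminescence.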

[19] = target: Thyrotropin receptor (Homo sapiens) (UniProt P16473); assay: qHTS Assay for Antagonists of the Thyroid Stimulating Hormone Receptor (AID 488980); further: series mostly up to about 58 µM; 0% is about no effect
Procedure, shortened: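 Readout is cAMP by HTRF competition between cellular cAMP and cAMP-d2 for a cryptate-labelled antibody. Antagonism was assessed in TSHR-transfected HEK293 cells stimulated with 4 nM TSH (EC80, final) in the presence of RO 20-1724.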

[20] = Validation screen for small molecules that induce DNA re-replication in SW480 colon adenocarcinoma cells (AID 504364); further: 0% is about no effect
Procedure, shortened: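 Image-based qHTS: compounds were incubated with SW480 cells for 48 hr, nuclei stained with Hoechst, and per-nucleus fluorescence intensity scanned to flag cells with excess DNA content.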

Sequence of Transient receptor potential cation channel subfamily V member 1 (Homo sapiens) (Q8NER1 whole entry, looked up): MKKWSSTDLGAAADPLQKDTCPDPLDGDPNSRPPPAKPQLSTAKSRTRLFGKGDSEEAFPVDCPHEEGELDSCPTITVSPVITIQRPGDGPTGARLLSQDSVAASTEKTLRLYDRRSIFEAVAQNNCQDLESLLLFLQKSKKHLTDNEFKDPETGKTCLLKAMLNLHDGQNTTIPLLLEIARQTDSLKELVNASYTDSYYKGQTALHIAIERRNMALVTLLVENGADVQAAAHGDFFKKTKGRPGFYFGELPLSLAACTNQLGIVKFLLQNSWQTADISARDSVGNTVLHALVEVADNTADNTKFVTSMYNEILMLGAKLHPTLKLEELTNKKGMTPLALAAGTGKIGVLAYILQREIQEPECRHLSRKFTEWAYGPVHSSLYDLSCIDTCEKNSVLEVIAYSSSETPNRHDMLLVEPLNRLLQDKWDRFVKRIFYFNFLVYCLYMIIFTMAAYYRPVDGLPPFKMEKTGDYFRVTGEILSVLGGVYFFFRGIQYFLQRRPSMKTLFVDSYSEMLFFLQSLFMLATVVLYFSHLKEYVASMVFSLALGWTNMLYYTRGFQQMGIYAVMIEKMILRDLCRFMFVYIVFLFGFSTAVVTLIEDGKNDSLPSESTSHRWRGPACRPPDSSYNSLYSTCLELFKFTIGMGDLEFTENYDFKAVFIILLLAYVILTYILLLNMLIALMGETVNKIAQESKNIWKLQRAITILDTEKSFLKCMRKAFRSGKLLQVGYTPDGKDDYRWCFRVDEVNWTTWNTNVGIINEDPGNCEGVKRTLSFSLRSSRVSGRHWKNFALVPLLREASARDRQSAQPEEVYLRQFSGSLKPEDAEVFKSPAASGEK
Sequence of Thyrotropin receptor (Homo sapiens) (P16473 whole entry, looked up): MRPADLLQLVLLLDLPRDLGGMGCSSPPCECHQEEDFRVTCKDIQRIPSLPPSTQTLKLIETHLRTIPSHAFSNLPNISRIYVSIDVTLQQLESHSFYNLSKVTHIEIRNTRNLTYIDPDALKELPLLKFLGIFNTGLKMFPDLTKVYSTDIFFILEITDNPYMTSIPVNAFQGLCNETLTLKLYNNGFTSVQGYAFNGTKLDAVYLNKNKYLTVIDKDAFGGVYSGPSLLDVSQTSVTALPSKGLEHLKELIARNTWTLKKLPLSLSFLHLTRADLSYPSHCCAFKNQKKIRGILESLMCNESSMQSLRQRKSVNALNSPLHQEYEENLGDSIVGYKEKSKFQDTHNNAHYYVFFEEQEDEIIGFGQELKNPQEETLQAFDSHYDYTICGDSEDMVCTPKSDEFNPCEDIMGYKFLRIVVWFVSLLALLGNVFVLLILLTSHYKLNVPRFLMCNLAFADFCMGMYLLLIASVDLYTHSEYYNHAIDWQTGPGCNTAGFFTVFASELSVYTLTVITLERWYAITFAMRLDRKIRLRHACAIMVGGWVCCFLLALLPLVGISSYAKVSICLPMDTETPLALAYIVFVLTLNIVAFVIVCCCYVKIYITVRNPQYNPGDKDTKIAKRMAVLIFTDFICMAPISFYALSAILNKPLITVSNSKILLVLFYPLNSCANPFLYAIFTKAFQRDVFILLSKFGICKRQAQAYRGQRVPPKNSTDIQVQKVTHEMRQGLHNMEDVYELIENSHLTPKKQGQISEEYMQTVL
Sequence of Thyrotropin-releasing hormone receptor (Homo sapiens) (P34981 whole entry, looked up): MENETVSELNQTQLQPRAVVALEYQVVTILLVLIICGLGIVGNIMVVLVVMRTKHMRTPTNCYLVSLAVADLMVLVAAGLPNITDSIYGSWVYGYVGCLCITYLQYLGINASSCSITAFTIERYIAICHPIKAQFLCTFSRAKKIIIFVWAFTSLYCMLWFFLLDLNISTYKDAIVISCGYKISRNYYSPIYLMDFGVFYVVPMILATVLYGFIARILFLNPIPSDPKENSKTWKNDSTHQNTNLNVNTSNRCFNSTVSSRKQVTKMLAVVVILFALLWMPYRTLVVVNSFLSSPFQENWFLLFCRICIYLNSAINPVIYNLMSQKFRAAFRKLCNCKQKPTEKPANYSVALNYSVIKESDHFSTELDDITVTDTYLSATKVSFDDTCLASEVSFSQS
Sequence of Flap endonuclease 1 (Homo sapiens) (P39748 whole entry, looked up): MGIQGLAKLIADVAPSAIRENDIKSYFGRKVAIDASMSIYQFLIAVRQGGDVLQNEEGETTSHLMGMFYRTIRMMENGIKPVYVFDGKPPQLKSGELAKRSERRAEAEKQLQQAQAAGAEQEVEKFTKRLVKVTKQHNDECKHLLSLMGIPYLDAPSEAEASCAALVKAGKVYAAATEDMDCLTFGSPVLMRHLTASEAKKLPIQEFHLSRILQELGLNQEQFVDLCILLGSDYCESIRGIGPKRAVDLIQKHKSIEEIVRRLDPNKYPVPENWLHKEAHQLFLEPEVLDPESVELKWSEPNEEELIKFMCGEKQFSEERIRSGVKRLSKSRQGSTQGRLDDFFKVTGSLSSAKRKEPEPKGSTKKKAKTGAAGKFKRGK
Sequence of Galactokinase (Homo sapiens) (P51570 whole entry, looked up): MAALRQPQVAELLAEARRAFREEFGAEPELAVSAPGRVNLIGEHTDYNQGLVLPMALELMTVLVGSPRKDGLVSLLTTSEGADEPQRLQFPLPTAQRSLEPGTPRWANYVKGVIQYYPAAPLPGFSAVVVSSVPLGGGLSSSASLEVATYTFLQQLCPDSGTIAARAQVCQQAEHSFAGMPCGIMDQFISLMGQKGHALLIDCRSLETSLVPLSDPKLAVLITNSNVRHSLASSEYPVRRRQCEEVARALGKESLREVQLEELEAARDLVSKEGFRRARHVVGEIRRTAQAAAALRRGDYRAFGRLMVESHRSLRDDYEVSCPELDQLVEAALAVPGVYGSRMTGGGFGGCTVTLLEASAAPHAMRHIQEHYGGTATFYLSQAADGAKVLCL
Sequence of ATP-dependent 6-phosphofructokinase (Trypanosoma brucei brucei) (O15648 whole entry, looked up): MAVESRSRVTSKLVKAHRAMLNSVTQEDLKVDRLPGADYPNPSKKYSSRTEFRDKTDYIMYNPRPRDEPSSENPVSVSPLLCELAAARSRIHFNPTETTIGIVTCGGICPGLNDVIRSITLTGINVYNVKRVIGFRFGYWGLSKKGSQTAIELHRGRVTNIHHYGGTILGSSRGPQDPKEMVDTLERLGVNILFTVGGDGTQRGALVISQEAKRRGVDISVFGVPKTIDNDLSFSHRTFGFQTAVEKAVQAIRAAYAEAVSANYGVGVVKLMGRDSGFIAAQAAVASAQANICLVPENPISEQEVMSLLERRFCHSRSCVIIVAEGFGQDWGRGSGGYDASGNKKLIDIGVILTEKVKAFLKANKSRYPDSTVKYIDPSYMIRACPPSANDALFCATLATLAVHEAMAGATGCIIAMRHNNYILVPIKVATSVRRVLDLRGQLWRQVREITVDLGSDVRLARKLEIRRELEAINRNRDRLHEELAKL
Sequence of D(1A) dopamine receptor (Homo sapiens) (P21728 whole entry, looked up): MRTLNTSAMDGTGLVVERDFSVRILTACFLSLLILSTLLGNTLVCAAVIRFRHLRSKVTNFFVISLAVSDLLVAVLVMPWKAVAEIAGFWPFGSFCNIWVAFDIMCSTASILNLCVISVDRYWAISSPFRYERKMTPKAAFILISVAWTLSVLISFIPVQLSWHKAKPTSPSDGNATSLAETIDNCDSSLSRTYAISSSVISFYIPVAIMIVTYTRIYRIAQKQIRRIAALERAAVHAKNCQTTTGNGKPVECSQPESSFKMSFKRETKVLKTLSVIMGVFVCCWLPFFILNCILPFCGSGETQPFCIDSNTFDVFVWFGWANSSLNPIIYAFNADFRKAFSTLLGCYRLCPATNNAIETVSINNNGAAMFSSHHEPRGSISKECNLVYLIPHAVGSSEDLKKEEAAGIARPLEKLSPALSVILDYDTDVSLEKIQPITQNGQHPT
Sequence of M-phase phosphoprotein 8 (Homo sapiens) (Q99549 whole entry, looked up): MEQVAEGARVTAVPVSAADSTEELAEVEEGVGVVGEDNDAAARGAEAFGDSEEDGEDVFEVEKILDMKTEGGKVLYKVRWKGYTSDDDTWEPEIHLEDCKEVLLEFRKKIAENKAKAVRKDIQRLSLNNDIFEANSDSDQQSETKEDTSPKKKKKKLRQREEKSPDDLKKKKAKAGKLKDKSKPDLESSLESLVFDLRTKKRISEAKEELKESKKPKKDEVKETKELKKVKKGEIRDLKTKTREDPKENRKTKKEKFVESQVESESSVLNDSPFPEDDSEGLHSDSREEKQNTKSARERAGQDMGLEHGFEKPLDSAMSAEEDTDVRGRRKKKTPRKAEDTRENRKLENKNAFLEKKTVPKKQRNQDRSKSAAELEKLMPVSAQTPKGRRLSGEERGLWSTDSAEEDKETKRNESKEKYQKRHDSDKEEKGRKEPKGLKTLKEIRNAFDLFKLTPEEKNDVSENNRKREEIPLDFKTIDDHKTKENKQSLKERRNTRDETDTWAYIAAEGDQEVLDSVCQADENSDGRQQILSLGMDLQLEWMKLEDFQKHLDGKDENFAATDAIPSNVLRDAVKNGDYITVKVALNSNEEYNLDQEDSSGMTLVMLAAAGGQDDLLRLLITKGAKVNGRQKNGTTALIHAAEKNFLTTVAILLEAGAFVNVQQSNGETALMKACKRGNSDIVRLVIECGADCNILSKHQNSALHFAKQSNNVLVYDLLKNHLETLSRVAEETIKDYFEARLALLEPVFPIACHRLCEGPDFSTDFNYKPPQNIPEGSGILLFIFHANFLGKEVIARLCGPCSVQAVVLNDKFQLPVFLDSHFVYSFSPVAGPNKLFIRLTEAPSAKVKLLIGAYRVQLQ
Sequence of Phosphoglycerate kinase, glycosomal (Trypanosoma brucei brucei) (P07378 whole entry, looked up): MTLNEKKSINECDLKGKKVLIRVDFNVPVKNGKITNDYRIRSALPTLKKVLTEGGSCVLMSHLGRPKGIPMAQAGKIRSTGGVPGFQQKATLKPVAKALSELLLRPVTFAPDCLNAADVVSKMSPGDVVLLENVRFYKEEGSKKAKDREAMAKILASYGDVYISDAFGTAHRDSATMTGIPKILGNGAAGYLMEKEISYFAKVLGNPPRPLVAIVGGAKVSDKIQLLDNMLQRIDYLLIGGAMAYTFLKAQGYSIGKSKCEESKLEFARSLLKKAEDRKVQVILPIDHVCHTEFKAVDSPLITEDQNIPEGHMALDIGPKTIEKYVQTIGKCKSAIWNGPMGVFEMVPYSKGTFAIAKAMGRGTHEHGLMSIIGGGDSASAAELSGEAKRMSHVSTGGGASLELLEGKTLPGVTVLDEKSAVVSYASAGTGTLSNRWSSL

O=C(O)COCCN1CCN(C(c2ccccc2)c2ccc(Cl)cc2)CC1 (configuration not stated)
inactive: Potency [1] | Potency [2] | Potency [3] | Potency [4] | outcome [5] | Potency [6] | Potency [7] | Potency [8] | Potency [9] | Potency [10] | Potency [11] | outcome [12] | outcome [13] | outcome [14]
1.19%: viability change [11]

Nc1ncnc2nc(-c3ccc(N4CCOCC4)nc3)cc(-c3cccc(Br)c3)c12
active: Potency [10] 4.11 µM
inactive: Potency [3] | outcome [5] | Potency [6] | Potency [7] | Potency [8] | Potency [9] | outcome [12] | outcome [13] | outcome [14]

Cc1c(C)c2c(c(C)c1O)CCC(C)(COc1ccc(CC3SC(=O)NC3=O)cc1)O2 (configuration not stated)
inactive: outcome [15]

CCOC(=O)N1CCC(=C2c3ccc(Cl)cc3CCc3cccnc32)CC1
inactive: Potency [1] | Potency [2] | Potency [3] | outcome [5] | outcome [16] | Potency [6] | Potency [7] | Potency [8] | Potency [9] | activation [17] -10.4% | outcome [12] | outcome [18] | outcome [13] | outcome [14]

C#Cc1cccc(Nc2ncnc3cc(OCCOC)c(OCCOC)cc23)c1
inactive: outcome [15]

CCc1ccc(CCOc2ccc(CC3SC(=O)NC3=O)cc2)nc1 (configuration not stated)
inactive: outcome [15]

CC(C)(C)NCC(O)c1ccc(O)c(CO)c1 (configuration not stated)
-3.99% and 2.04%: viability change [11]
inactive: Potency [1] | Potency [3] | Potency [4] | outcome [5] | outcome [16] | outcome [19] | Potency [6] | Potency [7] | Potency [8] | Potency [9] | Potency [10] | activation [17] 0.188% and 0.75% | Potency [11] | outcome [12] | outcome [18] | outcome [20] | outcome [13] | outcome [14]

Cc1cccc(-c2[nH]c(C(C)(C)C)nc2-c2ccc3nccnc3c2)n1
inactive: Potency [1] | Potency [2] | Potency [3] | Potency [4] | outcome [5] | Potency [6] | Potency [7] | Potency [8] | Potency [9] | outcome [12] | outcome [13] | outcome [14]

C[C@]12CCC(=O)C=C1CC[C@@H]1[C@@H]2[C@@H](O)C[C@@]2(C)[C@H]1CC[C@]2(O)C(=O)CO
-7.36%: viability change [11]
active: Potency [11] 0.0731 µM
inactive: Potency [1] | Potency [2] | Potency [3] | Potency [4] | outcome [5] | Potency [6] | Potency [7] | Potency [8] | outcome [12] | outcome [13] | outcome [14]

Cc1ccc(N(CC2=NCCN2)c2cccc(O)c2)cc1
inactive: Potency [1] | Potency [2] | Potency [3] | outcome [5] | outcome [16] | outcome [19] | Potency [6] | Potency [7] | Potency [9] | Potency [11] | outcome [12] | outcome [18] | outcome [20] | outcome [13] | outcome [14]
4.38%: viability change [11]

N#Cc1ccc(C(c2ccc(C#N)cc2)n2cncn2)cc1
inactive: outcome [15]

CN1CCN(CCCN2c3ccccc3Sc3ccc(C(F)(F)F)cc32)CC1
active: Potency [3] 20 µM | Potency [4] 31.6 µM
inactive: Potency [1] | Potency [2] | outcome [5] | outcome [19] | Potency [6] | outcome [15] | Potency [9] | outcome [12] | outcome [18] | outcome [20] | outcome [13] | outcome [14]
